PLC-gamma1 inh – inhibitors of human phospholipase C gamma1. purified PLC-gamma1, fluorogenic substrate, fluorescence. P19174. 370,000 tested, 0.84% active. inhibition, % at 12.2 µM; in the data active = inhibition above about 9.5%
Target sequence (P19174 whole entry, looked up): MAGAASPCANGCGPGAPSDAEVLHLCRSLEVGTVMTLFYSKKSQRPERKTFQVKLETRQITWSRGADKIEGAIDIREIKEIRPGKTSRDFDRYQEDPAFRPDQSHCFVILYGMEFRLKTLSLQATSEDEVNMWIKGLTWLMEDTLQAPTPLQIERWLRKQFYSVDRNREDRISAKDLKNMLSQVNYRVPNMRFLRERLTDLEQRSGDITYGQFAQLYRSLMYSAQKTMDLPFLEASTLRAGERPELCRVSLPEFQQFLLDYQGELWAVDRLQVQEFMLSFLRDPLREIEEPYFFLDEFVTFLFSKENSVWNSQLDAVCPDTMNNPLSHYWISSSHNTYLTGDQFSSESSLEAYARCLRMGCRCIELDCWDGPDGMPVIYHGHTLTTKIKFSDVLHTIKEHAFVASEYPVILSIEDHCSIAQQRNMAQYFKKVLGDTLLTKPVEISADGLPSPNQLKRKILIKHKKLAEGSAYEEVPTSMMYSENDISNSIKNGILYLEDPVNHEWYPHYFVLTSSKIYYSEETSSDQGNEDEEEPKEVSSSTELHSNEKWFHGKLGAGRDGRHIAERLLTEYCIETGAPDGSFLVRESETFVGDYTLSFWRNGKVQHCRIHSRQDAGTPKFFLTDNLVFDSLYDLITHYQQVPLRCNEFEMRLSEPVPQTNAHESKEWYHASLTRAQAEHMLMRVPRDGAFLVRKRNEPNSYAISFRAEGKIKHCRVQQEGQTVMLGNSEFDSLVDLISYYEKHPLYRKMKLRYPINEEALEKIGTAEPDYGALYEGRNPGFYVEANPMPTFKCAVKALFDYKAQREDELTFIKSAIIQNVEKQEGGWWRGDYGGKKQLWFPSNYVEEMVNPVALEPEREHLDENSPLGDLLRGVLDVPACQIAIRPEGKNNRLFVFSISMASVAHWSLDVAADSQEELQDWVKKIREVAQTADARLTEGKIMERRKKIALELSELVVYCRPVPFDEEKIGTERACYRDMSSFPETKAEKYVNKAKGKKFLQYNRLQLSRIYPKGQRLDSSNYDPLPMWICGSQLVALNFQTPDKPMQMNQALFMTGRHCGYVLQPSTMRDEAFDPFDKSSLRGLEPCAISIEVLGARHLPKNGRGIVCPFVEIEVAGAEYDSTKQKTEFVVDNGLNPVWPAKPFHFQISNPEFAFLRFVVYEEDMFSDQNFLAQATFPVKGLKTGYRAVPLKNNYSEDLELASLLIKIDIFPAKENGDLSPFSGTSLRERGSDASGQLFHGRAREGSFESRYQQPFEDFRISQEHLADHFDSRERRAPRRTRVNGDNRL
bovine MsrA act – bovine methionine sulfoxide reductase A activation | activation, % at 10.6 µM | purified bovine MsrA, absorbance read-out | 360,000 tested, 0.3% active; in the data active = activation above about 7.5%;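 also: 0% = vehicle and 100% = reference activator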
PLC-beta3 inh – blocks human PLC-beta3 enzyme activity | Q01970 | Purified PLC-beta3, fluorogenic substrate, fluorescence | inhibition, % at 12.2 µM | 370,000 tested, 0.18% active | AID 720704; in the data active = inhibition above about 11%;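 also: 0% = median of compound wells on plate and 100% = full blocker control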
MsrA inhibitor – bovine MsrA inhibition; purified bovine MsrA, absorbance read-out; inhibition, % at 15.5 µM; 360,000 tested, 0.75% active; AID 651718; in the data active = inhibition above about 4.5%;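 also: 0% = vehicle wells with enzyme and 100% = reference inhibitor wells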
Numbers without * were called inactive; i = inactive; nt = not tested or not shown. This is a sample that favours compounds with a hit; in the whole collection about 1.9% have one here.

SMILES	PLC-gamma1 inh	bovine MsrA act	PLC-beta3 inh	MsrA inhibitor
Cc1cc(C)c(S(=O)(=O)c2cccc(Cl)c2)c(Cl)n1	9.0	-11.5	4.6	0.1
C#CCNC(=O)C[C@H]1C[C@@]2(C(=O)OC)C(=C[C@H](C(C)(C)C)O[C@@H]2C)N(Cc2ccc(Cl)cc2Cl)C1=O	0.9	nt	1.5	nt
Nn1c(SCC(=O)Nc2ccccc2-c2ccccc2)nnc1-c1cc(-c2ccc(Cl)cc2)n[nH]1	1.6	nt	-0.1	nt
CC(C)Sc1nc(C(F)(F)F)cc(=O)n1-c1ccccc1	-5.0	13.6*	-1.4	0.5
CN1CCN(C/C(=C2/N=C(c3ccccc3)OC2=O)N(C)C)CC1	3.6	-4.2	1.0	4.6*
c1ccc(-c2nc3ccccc3nc2-c2ccc(CN3CCC4(CC3)CNc3ccccc34)cc2)cc1	-3.1	nt	-4.7	0.5
CCN(c1ccc(OC)cc1)S(=O)(=O)c1nnc(NC(=O)c2ccco2)s1	-3.3	0.7	-16.8	4.6*
Cc1c(Cc2ccccc2)c(=O)oc2c(CN(C)C)c(O)c(Cl)cc12	i	-4.5	i	2.6
COC(=O)C1=C(C)N(Cc2ccccc2C(F)(F)F)C(=NCc2ccc(C(F)(F)F)cc2)NC1c1cccc(F)c1 (stereo unspecified)	1.0	nt	-1.9	-0.5
Cn1c(SCC(=O)NC2CCCC2)nnc1-c1ccco1	2.9	-2.3	-1.8	-0.8
O=C(CCN1C(=O)/C(=C/c2ccco2)SC1=S)Nc1ccc(C(=O)O)c(O)c1	29.2*	-4.3	-16.7	0.3
COC(=O)[C@@]12CCCCC=C1N(CCc1ccc(Cl)cc1)C(=O)[C@H]2CC(=O)NCc1cccc2ccccc12	-2.0	nt	-2.1	nt
COC(=O)c1c(NC(C)=O)sc2c1CCCC2	-3.0	-4.5	-6.0	0.7
O=C(NC(=S)Nc1ccccc1N1CCCC1)c1ccco1	-33.2	-3.0	-37.1	-0.1
CCN=C1NC(c2cccc(Cl)c2)C(C(=O)OC)=C(C)N1Cc1ccccc1C(F)(F)F (stereo unspecified)	-1.5	nt	-4.0	-0.1
COc1cc(OC)cc(C(=O)NC2CCCN(Cc3ccc(Cl)cc3)C2)c1 (stereo unspecified)	-0.2	0.5	-1.5	-1.6
CCCCn1nnnc1C(c1ccccc1)N1CCN(c2ccc(C)cc2)CC1 (stereo unspecified)	-2.4	1.4	11.1*	-1.1
COC(=O)c1cc2c(c3c4ccccc4n(S(=O)(=O)c4ccccc4)c13)C(=O)N(Cc1ccc(C(F)(F)F)cc1)C2	-9.0	nt	-4.8	1.3
CC1(c2ccc(OC(F)F)cc2)NC(=O)N(CC(=O)Nc2ccccc2)C1=O (stereo unspecified)	1.4	-1.4	-2.9	0.6
COc1cc(/C=N/Nc2nnc3c(n2)[nH]c2ccccc23)ccc1O	2.8	-2.6	0.9	4.6*
COc1ccc(OC)c(CN2C(=O)c3ccccc3C2c2nnnn2-c2ccc3c(c2)OCCO3)c1 (stereo unspecified)	2.5	-11.4	1.5	0.9
Cc1ccc(-c2cc(-c3nnc4sc(Cc5cccs5)nn34)[nH]n2)cc1	1.0	nt	-3.0	nt
O=C(COC(=O)CNC(=O)c1ccc(Cl)cc1Cl)NC(=O)NCc1ccccc1	10.9*	-2.7	-1.1	0.7
O=C(NCC1CCN(C(=O)C(=O)c2cccs2)CC1)c1ccc2ccccc2c1	-2.4	nt	2.0	0.3
Cc1ccccc1NC(=O)CNC(=O)c1ccc(C(F)(F)F)cc1	-3.0	-7.4	-1.2	-0.8
SMILES	PLC-gamma1 inh	bovine MsrA act	PLC-beta3 inh	MsrA inhibitor
COc1cc(OC)cc(C(=O)NCC2CCN(C(=O)C(=O)c3cccs3)CC2)c1	4.7	nt	6.4	0.9
O=C(CNCc1ccccc1Cl)Nc1ccc2c(c1)OCCO2	0.5	-2.9	-10.2	-0.3
COc1ccc(NC(=O)/C(Cl)=C(/Cl)S(=O)(=O)Cc2ccccc2)cn1	10.3*	-3.7	7.0	1.5
C=CCNc1nc(N)c([N+](=O)[O-])c(NCc2ccccc2)n1	nt	-3.9	nt	nt
COCCN(CCOC)C(=O)[C@@H](Cc1ccccc1)NC(=O)[C@H]1O[C@@H](n2ccc(N)nc2=O)[C@H](O)[C@@H]1O	8.1	nt	7.7	0.2
COc1ccc(/C=C2/C(=O)N(c3ccccc3)N=C2C)cc1OC	18.5*	-0.4	9.6	1.3
COc1cccc2cc(-c3cc(=O)oc4ccc(OCC(C)=O)cc34)oc12	-56.4	-4.3	-85.2	9.5*
Cc1ccc(/C=N/NC(=O)Cn2cnc3ccccc32)o1	0.2	-11.1	-0.5	-0.7
CCN1C[C@@H]2[C@@H]3C(=O)N(Cc4ccccc4)C(=O)[C@@H]3[C@](C)(C1=O)N2C(=O)c1ccccc1	1.9	-1.3	11.2*	-1.1
Cc1cc(Nc2cc(F)c(F)c(F)c2)cc(=O)n1-c1cc(F)c(F)c(F)c1	-1.6	nt	-3.9	0.6
CC(=O)c1cc(-c2ccccc2)n(CC(=O)NCc2ccc(Cl)cc2)c1C	-3.3	nt	1.9	nt
Cc1ccc(CC(=O)N2CCN(S(=O)(=O)c3ccccc3)CC2)cc1C	3.8	-9.5	-1.9	4.6*
CCOC(=O)C1(C(=O)OCC)Cc2c([nH]c3ccccc23)[C@]2(N1)C(=O)N(C)c1ccc(Br)cc12	10.4*	nt	-3.7	nt
O=c1[nH]c(/C=C\c2ccc(O)c(Cl)c2)nc(O)c1[N+](=O)[O-]	2.0	-1.8	-4.2	4.6*
CC1(C)Cc2c(sc(/N=C/N3CCCCCC3)c2C#N)C(C)(C)N1	1.4	-4.0	2.8	1.4
CC(C)CC(=O)NNC(=S)Nc1ccc(S(N)(=O)=O)cc1	4.4	-0.7	5.3	2.3
O=C(OCn1nnc2ccccc2c1=O)c1cccnc1Cl	11.9*	-3.5	7.9	1.1
O=C(Nc1ccccc1C(=O)O)c1ccc(NC(=O)C2CCCCC2)cc1	-29.1	-2.1	-26.4	0.9
OCCN1CCN(CCCN2c3ccccc3CCc3ccccc32)CC1	13.4*	0.6	6.0	1.4
O=C(N/N=C/c1cccs1)c1[nH]ncc1Br	12.4*	-4.2	3.4	4.2
C=CCN1N=C(/C=C/c2ccc(C)cc2)CCC1=O	0.7	-9.3	-1.4	4.6*
OC(c1ccccc1)C(O)c1ccccc1 (stereo unspecified)	5.7	-2.6	10.8*	0.5
c1coc(CSSCc2ccco2)c1	13.1*	-4.5	-17.9	0.5
CCn1cc(C(=O)N2CCN(c3ccc(F)cc3)CC2)c(=O)c2ccc(C)nc21	-1.2	nt	1.3	nt
COc1ccc(/C(O)=C2/C(=O)C(=O)N(CCCN(C)C)C2c2cccc(Cl)c2)cc1OC (stereo unspecified)	-4.0	-0.9	-6.7	9.6*
Cc1cc2nc(N)sc2cc1[N+](=O)[O-]	1.6	-2.4	1.7	5.2*
O=C(N/C(=C\c1ccc([N+](=O)[O-])cc1)C(=O)N1CCOCC1)c1ccccc1	-4.9	-7.2	-9.1	4.6*
CN(C)c1nc(N(C)C)nc(N(C)C)n1	9.6*	0.9	2.3	-0.8
COc1ccc(NC(=O)N(C)[C@H]2C[C@H]3c4[nH]c5c(-c6ccccc6)cccc5c4CCN3C(=O)[C@H]2[C@H](C)O)cc1	-99.7	nt	-123.6	-0.8
